Source: the supplement of paper PMC6555819

Experiments:
Assay in all cases: PBM binding z-score (relative to random genomic background probes); higher = stronger binding; sequences stand for … in GC…GCGATTGACAGCGTAGAATGAAGG
[1] = tested on: PPARg:RXRa DBDmut IVT, anti-RXR (DBD mutation: RXRa K156A/R161A, NR concentration 270 nM, RXRa partner concentration 90 nM)
Outline: (§1)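 Ligand-free nuclear receptor dimers were applied to custom Agilent 4×180K protein-binding microarrays whose double-stranded probes carried direct-repeat seeds, single-nucleotide variants, half-site ablations and random human genomic background sequences in 34-nt variable regions. Incubation lasted 1 h. Binding z-scores were computed against the random background probes from regression-normalized fluorescence.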

[2] = tested on: PPARg:RXRa IVT, anti-PPARg (NR concentration 270 nM, RXRa partner concentration 90 nM)
Outline: as §1

[3] = tested on: PPARg DBDmut:RXRa IVT, anti-PPARg (DBD mutation: PPARg1 K132A/R137A, NR concentration 270 nM, RXRa partner concentration 90 nM)
Outline: as §1

[4] = tested on: PPARg DBDmut IVT, anti-PPARg (DBD mutation: PPARg1 K132A/R137A, NR concentration 270 nM)
Outline: as §1

[5] = tested on: PPARg homodimer (NR concentration 180 nM)
Outline: as §1

[6] = tested on: PXR:RXRa (NR concentration 270 nM, RXRa partner concentration 90 nM)
Outline: as §1

[7] = tested on: PXR homodimer (NR concentration 270 nM)
Outline: as §1

[8] = tested on: RARa:RXR (NR concentration 270 nM, RXRa partner concentration 90 nM)
Outline: as §1

[9] = tested on: RARa homodimer (NR concentration 270 nM)
Outline: as §1

[10] = tested on: RARb:RXRa (NR concentration 270 nM, RXRa partner concentration 90 nM)
Outline: as §1

[11] = tested on: RARb homodimer (NR concentration 270 nM)
Outline: as §1

[12] = tested on: RARg:RXRa (NR concentration 270 nM, RXRa partner concentration 90 nM)
Outline: as §1

[13] = tested on: RARg homodimer (NR concentration 270 nM)
Outline: as §1

[14] = tested on: RXRa DBDmut IVT, anti-RXR (DBD mutation: RXRa K156A/R161A, NR concentration 90 nM)
Outline: as §1

[15] = tested on: RXRa homodimer (NR concentration 180 nM)
Outline: as §1

[16] = tested on: THRa:RXRa (NR concentration 90 nM, RXRa partner concentration 90 nM)
Outline: as §1

[17] = tested on: THRa homodimer (NR concentration 90 nM)
Outline: as §1

[18] = tested on: VDR homodimer (NR concentration 270 nM)
Outline: as §1

Sequence: ATATGTAGGTTAGCTGGGGTCATTAAGACTAGGC
- PBM binding z-score [1]: 7.01
- PBM binding z-score [2]: 6.64
- PBM binding z-score [3]: 3.24
- PBM binding z-score [4]: 2.7
- PBM binding z-score [5]: 2.8
- PBM binding z-score [6]: 5.91
- PBM binding z-score [7]: 3.46
- PBM binding z-score [8]: 5.15
- PBM binding z-score [9]: 1.22
- PBM binding z-score [10]: 3
- PBM binding z-score [11]: 3.6
- PBM binding z-score [12]: 3.87
- PBM binding z-score [13]: 3.03
- PBM binding z-score [14]: 1.83
- PBM binding z-score [15]: 5.15
- PBM binding z-score [16]: 5.26
- PBM binding z-score [17]: 3
- PBM binding z-score [18]: 4.98

Sequence: GGAACGAGGGCAAAGTTGACAGCATCTGTCGACG
- PBM binding z-score [1]: 4.28
- PBM binding z-score [2]: 4.82
- PBM binding z-score [3]: 1.12
- PBM binding z-score [4]: 0.308
- PBM binding z-score [5]: 0.924
- PBM binding z-score [6]: 1.91
- PBM binding z-score [7]: 0.0135
- PBM binding z-score [8]: 2.66
- PBM binding z-score [9]: -0.5
- PBM binding z-score [10]: 2.65
- PBM binding z-score [11]: 1.58
- PBM binding z-score [12]: 2.77
- PBM binding z-score [13]: 2.16
- PBM binding z-score [14]: 2.56
- PBM binding z-score [15]: 2.76
- PBM binding z-score [16]: 1.67
- PBM binding z-score [17]: -0.266
- PBM binding z-score [18]: 1.24

Sequence: GATACAGGGTCAGCTAGAGGCCAGATTATGGAAA
- PBM binding z-score [1]: 0.866
- PBM binding z-score [2]: 2.23
- PBM binding z-score [3]: 0.547
- PBM binding z-score [4]: -0.0092
- PBM binding z-score [5]: 1.91
- PBM binding z-score [6]: 3.24
- PBM binding z-score [7]: -0.0885
- PBM binding z-score [8]: 4.03
- PBM binding z-score [9]: 0.518
- PBM binding z-score [10]: 4.12
- PBM binding z-score [11]: 3.59
- PBM binding z-score [12]: 6.4
- PBM binding z-score [13]: 4.49
- PBM binding z-score [14]: 1.25
- PBM binding z-score [15]: 4.05
- PBM binding z-score [16]: 3.2
- PBM binding z-score [17]: 0.619
- PBM binding z-score [18]: 0.715

Sequence: TTACCAAGGTGAAAGGTCTTTGATGCACGCCTTG
- PBM binding z-score [1]: 2.19
- PBM binding z-score [2]: 4.37
- PBM binding z-score [3]: 0.282
- PBM binding z-score [4]: 0.356
- PBM binding z-score [5]: 1.16
- PBM binding z-score [6]: 1.19
- PBM binding z-score [7]: -0.419
- PBM binding z-score [8]: 1.96
- PBM binding z-score [9]: 0.0646
- PBM binding z-score [10]: 1.96
- PBM binding z-score [11]: 1.15
- PBM binding z-score [12]: 1.67
- PBM binding z-score [13]: 0.887
- PBM binding z-score [14]: -0.125
- PBM binding z-score [15]: 2.43
- PBM binding z-score [16]: 2.13
- PBM binding z-score [17]: 0.663
- PBM binding z-score [18]: -0.219

Sequence: CCTAGCAGGCCAATCTGGGTCACTCGAGGCTTGA
- PBM binding z-score [1]: 4.16
- PBM binding z-score [2]: 4.75
- PBM binding z-score [3]: -0.336
- PBM binding z-score [4]: 0.34
- PBM binding z-score [5]: 1.39
- PBM binding z-score [6]: 1.1
- PBM binding z-score [7]: -0.592
- PBM binding z-score [8]: 1.85
- PBM binding z-score [9]: -0.324
- PBM binding z-score [10]: 1.56
- PBM binding z-score [11]: 2.3
- PBM binding z-score [12]: 1.11
- PBM binding z-score [13]: 1.12
- PBM binding z-score [14]: -0.0882
- PBM binding z-score [15]: 0.738
- PBM binding z-score [16]: 3.7
- PBM binding z-score [17]: 0.253
- PBM binding z-score [18]: 0.136

Sequence: TCTATTGGTTGATTAGGGCAACCGAAACAGCGGA
- PBM binding z-score [1]: 1.96
- PBM binding z-score [2]: 1.31
- PBM binding z-score [3]: 1.58
- PBM binding z-score [4]: 0.647
- PBM binding z-score [5]: 1.38
- PBM binding z-score [6]: 0.573
- PBM binding z-score [7]: 0.277
- PBM binding z-score [8]: 0.835
- PBM binding z-score [9]: 0.652
- PBM binding z-score [10]: 1.06
- PBM binding z-score [11]: 0.698
- PBM binding z-score [12]: 0.341
- PBM binding z-score [13]: 0.499
- PBM binding z-score [14]: 0.712
- PBM binding z-score [15]: 0.317
- PBM binding z-score [16]: 0.871
- PBM binding z-score [17]: 0.352
- PBM binding z-score [18]: 0.054

Sequence: CCTACTGGGCCAAAGGTCATCGATTCCAATGCTC
- PBM binding z-score [1]: 4.64
- PBM binding z-score [2]: 6.76
- PBM binding z-score [3]: 0.425
- PBM binding z-score [4]: -0.332
- PBM binding z-score [5]: 3.7
- PBM binding z-score [6]: 5.15
- PBM binding z-score [7]: 0.811
- PBM binding z-score [8]: 6.16
- PBM binding z-score [9]: 1.37
- PBM binding z-score [10]: 4.7
- PBM binding z-score [11]: 4.9
- PBM binding z-score [12]: 6.09
- PBM binding z-score [13]: 5.38
- PBM binding z-score [14]: 0.987
- PBM binding z-score [15]: 7.08
- PBM binding z-score [16]: 3.65
- PBM binding z-score [17]: 0.966
- PBM binding z-score [18]: 2.04
